Screens: PubChem, National Center for Advancing Translational Sciences (NCATS)
LmPK inh – qHTS Assay for Inhibitors of Leishmania Mexicana Pyruvate Kinase (LmPK) | purified LmPK, Kinase-Glo ATP luminescence, 1 h | Potency, µM (series often up to 57.5 µM), usual class: inhibitors | actives 0.37% (n = 290,000)
Target sequence (Q27686 whole entry, looked up): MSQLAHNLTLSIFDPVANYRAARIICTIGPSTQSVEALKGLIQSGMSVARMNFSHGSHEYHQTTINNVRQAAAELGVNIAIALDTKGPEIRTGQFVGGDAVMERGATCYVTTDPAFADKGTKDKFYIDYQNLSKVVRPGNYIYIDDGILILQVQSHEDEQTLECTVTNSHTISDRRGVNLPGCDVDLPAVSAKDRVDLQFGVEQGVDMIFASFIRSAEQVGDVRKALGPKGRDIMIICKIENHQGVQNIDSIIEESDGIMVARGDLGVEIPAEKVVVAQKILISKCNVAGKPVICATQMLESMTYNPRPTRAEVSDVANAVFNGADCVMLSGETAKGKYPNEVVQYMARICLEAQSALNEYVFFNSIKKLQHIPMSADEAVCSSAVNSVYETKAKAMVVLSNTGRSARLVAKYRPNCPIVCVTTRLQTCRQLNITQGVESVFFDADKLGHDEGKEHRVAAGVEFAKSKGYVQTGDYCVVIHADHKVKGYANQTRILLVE
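Screened at intermediate enzyme activity to detect both inhibitors and activators: LmPK at 0.1 nM, with a 0.5 nM enzyme column as activation reference. PEP 0.5 mM, ADP 0.1 mM; ATP detected by luminescence after 1 h.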
TbPYK inhibitor – qHTS of Trypanosoma Brucei Inhibitors. pyruvate kinase (Trypanosoma brucei), Q57TT1. TbPYK enzyme, Kinase-Glo Plus ATP luminescence, 45 min. Potency, µM (doses to about 76.8 µM), actives largely listed as inhibitors. actives 0.12% (n = 410,000); further: nearly all actives have a fitted effect of over 50% in size
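Screened from lowest to highest concentration, compounds were pinned into TbPYK/substrate mixtures, and ADP (130 uM final) was added. Plates sat at room temperature for 45 min prior to Kinase-Glo Plus detection by luminescence.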
Giardia FBPA inh – qHTS Assay for Inhibitors of Fructose-1,6-bisphosphate Aldolase from Giardia Lamblia; purified Giardia FBPA; Potency, µM (highest dose often 59.6 µM), most hits filed as inhibitors; actives 0.71% (n = 290,000); further: nearly all actives have a fitted effect of over 55% in size
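40 nM FBPA preincubated 10 min at RT with compound (up to 57.5 uM final), then substrate plus GAPDH/TPI/NAD/arsenate coupling and diaphorase/resazurin added. Fluorescence read after 20 min at RT, 525/598 nm.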
Shiga inhibitor – A qHTS for Small Molecule Inhibitors of Shiga Toxin; Vero cells, Shiga toxin protein synthesis inhibition reporter; inhibition, % at 38.7 µM; actives 9.2% (n = 290,000); AID 2315, 2010; in the data active means inhibition mostly above about 28%, no sharp cut-off; inactive means mostly below about 43%
CHX counter – Cycloheximide Counterscreen for Small Molecule Inhibitors of Shiga Toxin; cell reporter, cycloheximide protein synthesis inhibition counterscreen; max response, %; actives 12% (n = 300,000); in the data active means max response mostly above about 13%, no sharp cut-off; inactive means mostly below about 14%; further: read at 38.3 µM for the half of the compounds with a filed dose
Sm TGR block – qHTS Assay for the Inhibitors of Schistosoma Mansoni Peroxiredoxins | actives 3% (n = 360,000) | Potency, µM (series often up to 114 µM), most hits filed as inhibitors | Schistosoma mansoni thioredoxin glutathione reductase (TGR), Q962Y6 | purified TGR, DTNB reduction, TNB absorbance 405 nm; further: nearly all actives have a fitted effect of over 60% in size
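Kinetic colorimetric format: TGR-catalysed, NADPH-driven DTNB reduction monitored via TNB absorbance. Enzyme dispensed at 20 nM; compound exposure 15 min at room temperature before reaction start.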
Large screens that a line does not name were inactive. This excerpt belongs to a sample that is enriched for hits. Unless noted, the call rests on the fitted dose curve; in most records, active means well fitted curve in the direction sought with a large enough effect; inconclusive means small, poorly fitted or top-dose-only effect, or another doubt; inactive means no such curve, though single readings can be large; an effect the other way counts as inactive or inconclusive.

Oc1csc(Cc2nc(-c3ccccc3F)cs2)n1	Shiga inhibitor 78, CHX counter 47
COc1ccc(C)c2sc(=NC(=O)c3ccc(C(C)=O)cc3)n(C)c12	Shiga inhibitor 67, CHX counter 38
CN(C)c1ccc(NC(=O)CN2CCN(CC(=O)Nc3ccc(F)cc3)CC2)cc1	CHX counter 19
COc1ccccc1C(=O)N/N=C(\C)CC(=O)Nc1ccccc1NC(C)=O	CHX counter 19 (no result: Shiga inhibitor)
CCOC(=O)c1sc(=NC(=O)c2cccs2)n(C)c1C	Shiga inhibitor 96, CHX counter 48
CN(Cc1ccccc1Br)C(=O)CSc1nnnn1C1CC1	none (no result: LmPK inh, Giardia FBPA inh, Shiga inhibitor, CHX counter)
CN1C(=O)/C(=C/c2cccc([N+](=O)[O-])c2)C(=O)N1c1ccccc1	TbPYK inhibitor inconclusive, Sm TGR block 25µM (no result: Shiga inhibitor)
O=C(/C=C/c1ccco1)NCC1(c2ccccc2)CCCC1	Shiga inhibitor 47.6, CHX counter 105.3, Sm TGR block 7.94µM
CC1=NN(C(N)=S)C(=O)C1N=Nc1cccc(C)c1 (stereo unspecified)	CHX counter 22
O=C1C2C3C=CC(C3)C2C(=O)N1c1ccccc1 (stereo unspecified)	none
CCOC(=O)c1cc(C)sc1/N=C/C1C(=O)NC(=S)NC1=O	Giardia FBPA inh inconclusive, Sm TGR block 4.5µM
CC1(C)Oc2ccc3ccc(=O)oc3c2CC1=O	none (no result: LmPK inh, TbPYK inhibitor, Shiga inhibitor, CHX counter, Sm TGR block)
COCCN(C(=O)COC(=O)c1ccc(C)s1)c1c(N)n(Cc2ccccc2)c(=O)[nH]c1=O	none (no result: LmPK inh, Giardia FBPA inh, Shiga inhibitor, CHX counter)
O=C(O)c1ccc(-c2ccccc2Cl)o1	none
CC(C)CCNC(=O)COc1ccc2c(c1)C(=O)CC(C)(C)O2	Shiga inhibitor 87, CHX counter 17
O=C(CSc1ccc(-c2cccs2)nn1)Nc1ccccc1	none
CC(C)NC(=S)N/N=C/c1ccccc1[N+](=O)[O-]	CHX counter 22
C[C@@]12CCC(=O)C=C1C=CC1C2CC[C@]2(C)C1CC[C@@]21CCC(=O)O1 (stereo partly specified)	none (no result: LmPK inh, Shiga inhibitor, CHX counter, Sm TGR block)
CCCOc1ccc(OCCSc2ncccn2)cc1	Shiga inhibitor 81, CHX counter 44
CN(C)c1ccc(CNc2ccccn2)cc1	Shiga inhibitor 43, CHX counter 27
COC(=O)c1cc(C(=O)OCC(=O)NCc2cccs2)cc([N+](=O)[O-])c1	none (no result: LmPK inh, Giardia FBPA inh, Shiga inhibitor, CHX counter)
COc1cc(NS(=O)(=O)c2ccc(NC(=S)NC(=O)c3cccs3)cc2)nc(OC)n1	Sm TGR block 22.4µM
CCc1cccc(NC(=O)C2CCCN(c3ncnc4onc(-c5ccc(F)cc5)c34)C2)c1 (stereo unspecified)	none (no result: LmPK inh, Giardia FBPA inh, Shiga inhibitor, CHX counter)
Cc1[nH]c2ccccc2c1C1C(c2ccccc2)=NN=C(C(C)C)N1O (stereo unspecified)	Sm TGR block 11µM
COc1ccc(NC(=O)CN2CCN(c3ccccc3)CC2)cc1	none
CC1(C(=O)NS(=O)(=O)c2cccc(OC(F)F)c2)CCN1C(=O)Cc1cccs1 (stereo unspecified)	none (no result: LmPK inh, Giardia FBPA inh, Shiga inhibitor, CHX counter, Sm TGR block)
CN1CCN(C(=O)c2cccc(COc3cc(Cl)ccc3Cl)c2)CC1	Shiga inhibitor 102.6, CHX counter 48.0
O=C(CCNC(=O)c1ccccc1Cl)NN=Cc1ccccc1[N+](=O)[O-]	none (no result: LmPK inh, Giardia FBPA inh, Shiga inhibitor, CHX counter, Sm TGR block)
COc1ccc(OC)c(C(c2nnnn2Cc2ccco2)N2CCN(C)CC2)c1 (stereo unspecified)	none
Cc1cccc(C(=O)N[C@H](C(=O)NCCc2ccc(Cl)cc2)C(C)C)c1	none
O=C(CSc1ccccn1)N/N=C/C=C/c1ccccc1	Shiga inhibitor 90, CHX counter 32
CC(O)(c1ccc(Cl)cc1)c1ccc(Cl)cc1	none (no result: LmPK inh, TbPYK inhibitor, Sm TGR block)
COc1cc(C(=O)Oc2ccccc2/C=N/NC(=O)c2ccc(Cl)cc2)cc(OC)c1OC	Shiga inhibitor 55, CHX counter 15
Cc1cccc(CNC(=O)C2CCC(=O)N(C3CCCCCC3)C2)c1 (stereo unspecified)	none (no result: Giardia FBPA inh)
CSCC(=O)N1CCC(n2nccc2NC(=O)CCCc2ccccc2)CC1	CHX counter 21 (no result: Giardia FBPA inh)
c1ccc(-c2csc3ncnc(NCc4ccccn4)c23)cc1	Giardia FBPA inh inconclusive
Cc1ccc(-c2ccccc2)n1-c1cccc(C(=O)O)c1	Shiga inhibitor 163.0, CHX counter 65.6, Sm TGR block 20µM
CC(C)(C)c1ccc(OC(=O)c2cccnc2)cc1	CHX counter 18.0
COc1ccc(C)cc1S(=O)(=O)N(CC(=O)Nc1ccc2c(c1)OCCO2)Cc1ccccc1	CHX counter 9.8
CC(=O)Nc1ccc(/C=C/c2nc3ccccc3o2)cc1	Shiga inhibitor 101, CHX counter 54
COc1ccc2oc(-c3ccco3)cc(=O)c2c1	LmPK inh inconclusive, Shiga inhibitor 68, CHX counter 50
CSc1nc(N)c2cn[nH]c2n1	none (no result: LmPK inh, Giardia FBPA inh, Shiga inhibitor, CHX counter, Sm TGR block)
O=C(Nc1ccccc1F)c1cc(-c2ccco2)nc2ccccc12	none (no result: LmPK inh, Giardia FBPA inh, Shiga inhibitor, CHX counter, Sm TGR block)
CO/N=C(\C(=O)N[C@@H]1C(=O)N2C(C(=O)O)=C(COC(N)=O)CS[C@@H]12)c1ccco1	none (no result: LmPK inh, TbPYK inhibitor, Shiga inhibitor, CHX counter, Sm TGR block)
CN(CC(=O)Nc1ccc(Cl)c(Cl)c1)CC(=O)Nc1ccc2c(c1)OCO2	none (no result: LmPK inh, Giardia FBPA inh, Shiga inhibitor, CHX counter)
CC(C)ON(C(C(=O)NO)C(C)C)S(=O)(=O)c1ccc(-c2ccccc2)cc1 (stereo unspecified)	none (no result: LmPK inh, TbPYK inhibitor, Sm TGR block)
C/C(=N/Nc1ccccc1[N+](=O)[O-])c1ccc([N+](=O)[O-])cc1	none
Cc1ccc(NC(=O)CN2C(=O)c3ccccc3C2=O)c(C)c1	none
Cc1csc2c(=O)sc(NC(=O)c3ccc(F)cc3)nc12	none
Clc1ccccc1C(c1nnnn1Cc1ccco1)N1CCN(Cc2ccco2)CC1 (stereo unspecified)	Sm TGR block 32µM
COc1ccc(OCCCn2cc(/C=C3/C(=N)N4C=C(C)SC4=NC3=O)c3ccccc32)cc1	Shiga inhibitor 36, CHX counter 35
COc1ccc(C2CC(c3ccc(F)cc3)=NN2c2ccccc2)cc1OC (stereo unspecified)	Shiga inhibitor 90, CHX counter 26, Sm TGR block inconclusive
CCN(CC)C(=O)COc1ccc(-c2ccccc2)cc1	CHX counter 31
CCOc1ccc(NC(=O)c2cc(SC)ccc2Cl)cc1	none
COc1ccc2cc3cc(C(=O)NCC4COc5ccccc5O4)oc3nc2c1 (stereo unspecified)	CHX counter 40
O=C(Cc1ccc(F)cc1)Nc1nc(-c2ccc(F)cc2)cs1	none
